Several values for one entry are separate records, joined by “and”; a condition that tells them apart may be missing. Equal values may be shown once. Results filed as inconclusive are left out. Activity calls are given as the source filed them. Rule for the calls, unless noted: active = hit-call score of the fitted dose curve at least 0.9, where 1 is the maximum; inconclusive = response in the unintended direction; inactive = score below 0.9.
Legend:
[1] = read-out: Transforming Growth Factor (TGFA), TGFA (gene 7039); assay: LTEA_HepaRG_TGFA: Life Technologies and Expression Analysis (LTEA) Assay for Transforming Growth Factor (TGFA) using HepaRG (AID 2283532; active = hit-call score of the fitted dose curve at least 0.9, where 1 is the maximum; inactive = score below 0.9); details: mRNA level, 48 h; actives raise or lower the signal
Summary of the method: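 Gene expression of TGFA was quantified by qRT-PCR after human HepaRG cells were treated for 48 h with test chemicals (eight concentrations, highest 100 uM, 0.5% DMSO). Activity in either direction was fitted relative to DMSO.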

[2] = read-out: Transforming Growth Factor (TGFB1), TGFB1 (gene 7040); assay: LTEA_HepaRG_TGFB1: Life Technologies and Expression Analysis (LTEA) Assay for Transforming Growth Factor (TGFB1) Transporter using HepaRG (AID 2283533; active = hit-call score of the fitted dose curve at least 0.9, where 1 is the maximum; inactive = score below 0.9); details: mRNA level, 48 h; actives raise or lower the signal
Summary of the method: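 HepaRG, 48 h post-plating, switched to serum-free induction medium; chemicals 100 uM top, half-log, 8 pts, 0.5% DMSO, dup; 48 h exposure; RNA → Fluidigm TaqMan qRT-PCR; norm ACTB/GAPDH/POLR2A; bidirectional fit vs DMSO.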

TIMP1, TIMP1 (gene 7076) = assay: LTEA_HepaRG_TIMP1: Life Technologies and Expression Analysis (LTEA) Assay for TIMP1 using HepaRG (AID 2283534; active = hit-call score of the fitted dose curve at least 0.9, where 1 is the maximum; inactive = score below 0.9;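 note: TaqMan qRT-PCR signal normalized to ACTB GAPDH and POLR2A housekeeping genes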); details: mRNA level, 48 h; actives raise or lower the signal
Summary of the method: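 Readout is TIMP1 mRNA level measured by qRT-PCR and normalized to three housekeeping genes. Human HepaRG cells were treated for 48 h in duplicate at eight concentrations up to 100 uM (0.5% DMSO); gain or loss fitted against DMSO.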

[3] = read-out: Tumor necrosis factor receptor 1 (TNFRSF1A), TNFRSF1A (gene 7132); assay: LTEA_HepaRG_TNFRSF1A: Life Technologies and Expression Analysis (LTEA) Assay for Tumor necrosis factor receptor 1 (TNFRSF1A) using HepaRG (AID 2283535; active = hit-call score of the fitted dose curve at least 0.9, where 1 is the maximum; inactive = score below 0.9); details: mRNA level, 48 h; actives raise or lower the signal
Summary of the method: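 Read-out is TNFRSF1A transcript level by TaqMan qRT-PCR, normalized to three housekeeping genes, scored as gain or loss of signal versus 0.5% DMSO. Human HepaRG cells received test chemicals for 48 h at up to 100 uM (half-log series).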

[4] = read-out: Thyroid Hormone Responsive (THRSP), THRSP (gene 7069); assay: LTEA_HepaRG_THRSP: Life Technologies and Expression Analysis (LTEA) Assay for Thyroid Hormone Responsive (THRSP) using HepaRG (AID 2283536; active = hit-call score of the fitted dose curve at least 0.9, where 1 is the maximum; inactive = score below 0.9); details: mRNA level, 48 h; actives raise or lower the signal
Summary of the method: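 Cell model: human HepaRG, approx. 100,000 cells/well, 0.5% DMSO vehicle. Exposure lasts 48 h; phenobarbital 1 mM serves as induction positive control. Gene expression is measured by qRT-PCR against three endogenous control genes.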

[5] = read-out: UDP glucuronosyltransferase (UGT1A1), UGT1A1 (gene 54658); assay: LTEA_HepaRG_UGT1A1: Life Technologies and Expression Analysis (LTEA) Assay for UDP glucuronosyltransferase (UGT1A1) using HepaRG (AID 2283538; active = hit-call score of the fitted dose curve at least 0.9, where 1 is the maximum; inactive = score below 0.9); details: mRNA level, 48 h; actives raise or lower the signal
Summary of the method: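 UGT1A1 transcript level, measured by qRT-PCR with three housekeeping genes for normalization, after 48 h treatment of human HepaRG cells (0.5% DMSO, duplicates, up to 100 uM, half-log steps, 8 points). Curves fit both directions against DMSO baseline.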

[6] = read-out: UDP glucuronosyltransferase (UGT1A6), UGT1A6 (gene 54578); assay: LTEA_HepaRG_UGT1A6: Life Technologies and Expression Analysis (LTEA) Assay for UDP glucuronosyltransferase (UGT1A6) using HepaRG (AID 2283539; active = hit-call score of the fitted dose curve at least 0.9, where 1 is the maximum; inactive = score below 0.9); details: mRNA level, 48 h; actives raise or lower the signal
Summary of the method: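 HepaRG, 48 h post-plating switch to serum-free induction medium; chemical 48 h, 100 uM top, half-log x8, duplicate, 0.5% DMSO. Phenobarbital 1mM induction control. UGT1A6 mRNA by TaqMan qRT-PCR; gain/loss fit vs DMSO.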

[7] = read-out: X-box binding protein 1 (XBP1), XBP1 (gene 7494); assay: LTEA_HepaRG_XBP1: Life Technologies and Expression Analysis (LTEA) Assay for X-box binding protein 1 (XBP1) using HepaRG (AID 2283540; active = hit-call score of the fitted dose curve at least 0.9, where 1 is the maximum; inactive = score below 0.9); details: mRNA level, 48 h; actives raise or lower the signal
Summary of the method: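 Transcript levels of XBP1, measured by qRT-PCR and normalised to three housekeeping genes, were fitted bidirectionally relative to 0.5% DMSO controls. Human HepaRG cells received eight-point half-log dilutions from 100 uM for 48 h.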

[8] = LTEA_HepaRG_LDH_cytotoxicity: Cytotoxicity Assessment in the Life Technologies and Expression Analysis (LTEA) Assay (AID 2283563)
Summary of the method: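 Cells were thawed and plated for 48 h. Medium was then replaced with serum-free induction medium. Chemicals (8 half-log points, maximum 100 uM, 0.5% DMSO) were added in duplicate for 48 h, after which spent medium was assayed for LDH.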

[9] = Tanguay_ZF_120hpf_MORT_legacy: (Legacy) Oregon State University Tanguay Lab 120 Hour Post-fertilization zebrafish Assay for Mortality (AID 2283633)
Summary of the method: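 5D WT zebrafish, chorion removed 4 hpf; 1 embryo/well from 6 hpf; static exposure to 120 hpf, 28C, dark, sealed. Final DMSO 0.64%. Readout: binary mortality, brightfield, 24 + 120 hpf; DMSO as negative control.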

[10] = ATG_XTT_Cytotoxicity: Cytotoxicity Assessment in the Attagene TRANS-FACTORIAL HepG2 Assay (AID 2283584)
Summary of the method: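 Cells: human HepG2, transiently transfected with MRTU reporter constructs. Exposure 24 h. Readout: XTT, cell number. Baseline/neg ctrl DMSO; loss-of-signal scored.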

[11] = TOX21_p53_BLA_p2_viability: Viability Assessment in the Tox21 HCT-116 p53 Agonism Beta-lactamase Assay, Phase 2 (AID 2283591);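 note: compound exposure lasted 16 h at 37 °C; actives lower the ATP signal meaning cytotoxicity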
Summary of the method: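 HCT-116 p53-bla cells (4000/well) rested 5 h at 37C, then received compounds in DMSO (217-fold dilution) for 16 h at 37C, 5% CO2. After the CCF4 read, CellTiter-Glo was added; ATP luminescence was read after 30 min at room temperature.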

[12] = TOX21_p53_BLA_p3_viability: Viability Assessment in the Tox21 HCT-116 p53 Agonism Beta-lactamase Assay, Phase 3 (AID 2283593);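 note: cells exposed to compound for 16 h before reading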
Summary of the method: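 HCT-116 cells (4000/well) rested 5 h at 37C, then got DMSO compounds by pin tool (217-fold dilution) for 16 h at 37C, 5% CO2. After the bla read, CellTiter-Glo was added and luminescence read at 30 min, room temperature.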

[13] = TOX21_p53_BLA_p5_viability: Viability Assessment in the Tox21 HCT-116 p53 Agonism Beta-lactamase Assay, Phase 5 (AID 2283600)
Summary of the method: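 Workflow: seed 4000 cells per well, wait 5 h, add compounds (DMSO, 217-fold dilution), incubate 16 h, load CCF4-AM 2 h, add CellTiter-Glo, read luminescence after 30 min.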

[14] = target: Cellular tumor antigen p53 (Homo sapiens) (UniProt P04637); assay: TOX21_p53_BLA_p4_ratio: Tox21 HCT-116 p53 Agonism Beta-lactamase Assay, Ratio, Phase 4 (AID 2283601)
Sequence of Cellular tumor antigen p53 (Homo sapiens) (P04637 whole entry, looked up): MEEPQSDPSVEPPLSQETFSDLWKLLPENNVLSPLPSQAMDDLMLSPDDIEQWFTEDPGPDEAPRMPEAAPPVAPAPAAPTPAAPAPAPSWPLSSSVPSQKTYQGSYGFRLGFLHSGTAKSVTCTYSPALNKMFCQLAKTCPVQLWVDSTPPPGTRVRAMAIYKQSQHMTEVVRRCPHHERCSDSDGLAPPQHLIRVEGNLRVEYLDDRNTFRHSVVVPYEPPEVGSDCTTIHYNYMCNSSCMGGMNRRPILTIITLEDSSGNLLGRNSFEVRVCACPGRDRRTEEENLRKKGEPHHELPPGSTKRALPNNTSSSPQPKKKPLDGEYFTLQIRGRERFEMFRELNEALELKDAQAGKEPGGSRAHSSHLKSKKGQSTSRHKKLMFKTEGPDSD
Summary of the method: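 HCT116 cells carrying an inducible beta-lactamase reporter were plated at 4000 cells/well, rested 5 h, then exposed to compounds in DMSO (217-fold dilution) for 16 h at 37C. CCF4-AM substrate was loaded 2 h at room temperature; 460/530 nm emission ratio scored gain-of-signal versus DMSO.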

[15] = target: Cellular tumor antigen p53 (Homo sapiens) (UniProt P04637); assay: TOX21_p53_BLA_p3_ratio: Tox21 HCT-116 p53 Agonism Beta-lactamase Assay, Ratio, Phase 3 (AID 2283596)
Summary of the method: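 Cells were seeded at 4000/well, rested 5 h at 37C, then dosed with DMSO compound solutions (217-fold dilution) for 16 h. CCF4-AM substrate was loaded for 2 h at room temperature, and the 460/530 nm emission ratio was fitted for gain of signal versus DMSO.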

[16] = TOX21_p53_BLA_p4_viability: Viability Assessment in the Tox21 HCT-116 p53 Agonism Beta-lactamase Assay, Phase 4 (AID 2283597);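 note: hits lower the luminescence signal meaning cytotoxicity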
Summary of the method: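 Readout: ATP luminescence (CellTiter-Glo), measured 30 min after reagent addition at RT. The reagent followed a 2 h CCF4-AM incubation, and the cells had been exposed to compound for 16 h at 37C.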

[17] = target: Cellular tumor antigen p53 (Homo sapiens) (UniProt P04637); assay: TOX21_p53_BLA_p5_ratio: Tox21 HCT-116 p53 Agonism Beta-lactamase Assay, Ratio, Phase 5 (AID 2283599)
Summary of the method: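 HCT-116 cells carrying a p53-inducible beta-lactamase reporter were seeded at 4000 cells/well and dosed after 5 h with compound in DMSO (217-fold dilution). After 16 h at 37C, CCF4-AM substrate was added for 2 h, and the 460/530 nm emission ratio was scored as gain-of-signal versus DMSO.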

[18] = target: Cellular tumor antigen p53 (Homo sapiens) (UniProt P04637); assay: TOX21_p53_BLA_p2_ratio: Tox21 HCT-116 p53 Agonism Beta-lactamase Assay, Ratio, Phase 2 (AID 2283592)
Summary of the method: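 Plated HCT116 p53-bla cells (4000/well) received compound after 5 h, then 16 h at 37C/5% CO2. CCF4-AM added, 2 h RT. Ratio of 460 to 530 nm emission taken as the p53 reporter signal.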

Measured: AC50

COCCOCCO
active: [5] 1.57 µM
inactive: [1] | [2] | TIMP1, TIMP1 (gene 7076) | [3] | [4] | [6] | [7] | [8] | [9]

CC(Cl)(Cl)C(=O)O
inactive: [1] | [2] | TIMP1, TIMP1 (gene 7076) | [3] | [4] | [5] | [6] | [7] | [8] | [9]

CC(C)(C)c1ccc(O)cc1
inactive: [1] | [2] | TIMP1, TIMP1 (gene 7076) | [3] | [4] | [5] | [6] | [7] | [9]

Nc1ccc(Sc2ccc(N)cc2)cc1
inactive: [10]

N#Cc1ccc(O)cc1
inactive: [10]

CCOc1ccc(C(C)(C)COCc2cccc(Oc3ccccc3)c2)cc1
active: [5] 10.2 µM
inactive: [1] | [2] | TIMP1, TIMP1 (gene 7076) | [3] | [4] | [7] | [8] | [10] | [11] | [12] | [13] | [14] | [9]

CC(C)CBr
inactive: [10]

N#C/C=C/c1ccccc1
inactive: [10]

c1cc2c3c(cccc3c1)CC2
inactive: [1] | [2] | TIMP1, TIMP1 (gene 7076) | [3] | [4] | [5] | [6] | [7] | [8] | [11] | [15] | [16] | [17] | [13] | [14] | [9]

CCOC(=O)c1ccccc1N
inactive: [10]

CC(C)(C)c1ccccc1OP(=O)(Oc1ccccc1)Oc1ccccc1
inactive: [10]

CCOP(=O)(O)C(N)=O
inactive: [10]

[N-]=[N+]=[N-]
inactive: [2] | TIMP1, TIMP1 (gene 7076) | [6] | [7] | [8] | [11] | [12] | [15] | [16] | [17] | [13] | [14] | [9]
active: [1] 94.4 µM | [3] 72.6 µM | [4] 50 µM | [5] 80.7 µM

Cc1ccc(O)cc1C
inactive: [1] | [2] | TIMP1, TIMP1 (gene 7076) | [3] | [4] | [5] | [6] | [7] | [9]

Cc1cc(C)c(C(=O)P(=O)(c2ccccc2)c2ccccc2)c(C)c1
inactive: [10]

CCOP(=S)(OCC)SCS(=O)(=O)CC
inactive: [10]

CC(Cc1ccc(OCC(=O)O)cc1)NCC(O)c1csc(C(F)(F)F)n1 (configuration not stated)
inactive: [1] | [2] | TIMP1, TIMP1 (gene 7076) | [3] | [4] | [5] | [6] | [7] | [8] | [15] | [17] | [14] | [9]

N#Cc1cc([N+](=O)[O-])ccc1N
inactive: [10]

Cn1[nH]nnc1=S
inactive: [10]

COP(=O)(CCC(=O)NCO)OC
inactive: [10]

Clc1ccc(Oc2ccccc2)cc1
inactive: [10]

O=[N+]([O-])c1cc(Cl)ccc1Cl
inactive: [10]

O=P1(N(CCCl)CCCl)NCCCO1 (configuration not stated)
inactive: [1] | [2] | TIMP1, TIMP1 (gene 7076) | [3] | [4] | [5] | [6] | [7] | [8] | [11] | [15] | [17] | [14] | [9]

CCCCC(CC)COP(=O)(Oc1ccccc1)Oc1ccccc1 (configuration not stated)
inactive: [10]

Oc1ccc(I)cc1
inactive: [10]

CC(O)C#N (configuration not stated)
inactive: [10]

O=C(O)CF
inactive: [10]

Nc1ccc([N+](=O)[O-])cc1Cl
inactive: [10]

CC(Cl)CN(C)C (configuration not stated)
inactive: [10]

ClC(Cl)(Cl)c1ccccc1
inactive: [1] | [2] | TIMP1, TIMP1 (gene 7076) | [3] | [4] | [5] | [6] | [7] | [8] | [15] | [16] | [17] | [13] | [14] | [9]

CCOP(=S)(OCC)SCSc1ccc(Cl)cc1
inactive: [10]

CCCCc1ccc(O)cc1
inactive: [10] | [15] | [16] | [17] | [14]

O=P(OCC(Br)CBr)(OCC(Br)CBr)OCC(Br)CBr (configuration not stated)
inactive: [10] | [11] | [12] | [16] | [13]
active: [15] 75.3 µM and 86.9 µM | [17] 66.9 µM and 74.7 µM | [14] 75.7 µM and 73.6 µM

CCOP(=S)(S)OCC
inactive: [10] | [11] | [18] | [15] | [16] | [13] | [14]

CCOP(=S)(OCC)SCn1nnc2ccccc2c1=O
inactive: [10] | [11] | [12] | [15] | [16] | [17] | [13] | [14]

O=S(=O)(c1ccc(O)cc1)c1ccc(O)cc1
inactive: [10] | [11] | [12] | [15] | [16] | [13]

From PubChem BioAssay (EPA / NIEHS)
